# Measured values published in PubChem BioAssay AID1159580 (chemical genetic matrix, 2015).
# Out of some 5,500 compounds screened, about 2,000 (36%) were called active. About 18% were inconclusive and are not listed. The list shows a part of the results. Unmarked numbers belong to inactive results. Rule as the data show it: active = normalized growth mostly below about 0.91 (no sharp cut-off); inconclusive = no clear call, values can overlap the other calls; inactive = mostly above about 0.92.
# Assay: chemical genetic growth profiling, strain panel (AID 1159580);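 also: tested at 20 µM; growth read once vehicle control cultures reached saturation at 30 °C; 1 = growth at the plate median or of vehicle wells; lower values mean less growth of the strain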
# Conditions: growth OD
smiles,measurement,setting,value
COc1cc(C/C=C/c2ccccc2)c(OC)cc1O,normalized growth,"S. cerevisiae deletion strains, locus YJR066W, strain TOR1, stronger effect = lower value",0.989
same,normalized growth,"S. cerevisiae deletion strains, locus YJR075W, strain HOC1, stronger effect = lower value",0.935
same,normalized growth,"S. cerevisiae deletion strains, locus YKL009W, strain mrt4, stronger effect = lower value",1.01
same,normalized growth,"S. cerevisiae deletion strains, locus YKL068W, stronger effect = lower value",0.954
same,normalized growth,"S. cerevisiae deletion strains, locus YKL085W, strain MDH1 (second series), stronger effect = lower value",0.965
same,normalized growth,"S. cerevisiae deletion strains, locus YKL085W, strain MDH1, stronger effect = lower value",0.965
same,normalized growth,"S. cerevisiae deletion strains, locus YKL160W, strain elf1, stronger effect = lower value",0.95
same,normalized growth,"S. cerevisiae deletion strains, locus YKR001C, strain vps1, stronger effect = lower value",0.969
same,normalized growth,"S. cerevisiae deletion strains, locus YKR026C, strain gcn3, stronger effect = lower value",0.956
same,normalized growth,"S. cerevisiae deletion strains, locus YKR091W, strain srl3, stronger effect = lower value",0.954
same,normalized growth,"S. cerevisiae deletion strains, locus YLL001W, strain dnm1, stronger effect = lower value",0.926
same,normalized growth,"S. cerevisiae deletion strains, locus YLL026W, stronger effect = lower value",0.962
same,normalized growth,"S. cerevisiae deletion strains, locus YLL041C, strain sdh2, stronger effect = lower value",0.949
same,normalized growth,"S. cerevisiae deletion strains, locus YLR027C, strain aat2, stronger effect = lower value",0.942
same,normalized growth,"S. cerevisiae deletion strains, locus YLR039C, strain RIC1, stronger effect = lower value",0.91
same,normalized growth,"S. cerevisiae deletion strains, locus YLR058C, strain SHM2, stronger effect = lower value",0.987
same,normalized growth,"S. cerevisiae deletion strains, locus YLR102C, strain apc9, stronger effect = lower value",0.964
same,normalized growth,"S. cerevisiae deletion strains, locus YLR113W, strain HOG1, stronger effect = lower value",1.01
same,normalized growth,"S. cerevisiae deletion strains, locus YLR221C, strain rsa3, stronger effect = lower value",1
same,normalized growth,"S. cerevisiae deletion strains, locus YLR258W, strain gsy2, stronger effect = lower value",0.943
same,normalized growth,"S. cerevisiae deletion strains, locus YLR262C, strain YPT6 (second series), stronger effect = lower value",0.95
same,normalized growth,"S. cerevisiae deletion strains, locus YLR262C, strain YPT6, stronger effect = lower value",0.967
same,normalized growth,"S. cerevisiae deletion strains, locus YLR268W, strain sec22, stronger effect = lower value",1
same,normalized growth,"S. cerevisiae deletion strains, locus YLR320W, strain mms22, stronger effect = lower value",0.982
same,normalized growth,"S. cerevisiae deletion strains, locus YLR330W, strain CHS5, stronger effect = lower value",0.964
same,normalized growth,"S. cerevisiae deletion strains, locus YLR342W, strain FKS1 (second series), stronger effect = lower value",1.05
same,normalized growth,"S. cerevisiae deletion strains, locus YLR342W, strain FKS1, stronger effect = lower value",0.949
same,normalized growth,"S. cerevisiae deletion strains, locus YLR357W, strain rsc2, stronger effect = lower value",0.883
same,normalized growth,"S. cerevisiae deletion strains, locus YLR370C, strain arc18, stronger effect = lower value",0.965
same,normalized growth,"S. cerevisiae deletion strains, locus YLR371W, strain rom2, stronger effect = lower value",0.849 (active)
same,normalized growth,"S. cerevisiae deletion strains, locus YLR384C, strain iki3, stronger effect = lower value",0.98
same,normalized growth,"S. cerevisiae deletion strains, locus YLR418C, strain cdc73, stronger effect = lower value",0.883
same,normalized growth,"S. cerevisiae deletion strains, locus YML016C, strain PPZ1, stronger effect = lower value",0.963
same,normalized growth,"S. cerevisiae deletion strains, locus YML032C, strain rad52, stronger effect = lower value",1.02
same,normalized growth,"S. cerevisiae deletion strains, locus YML120C, strain ndi1, stronger effect = lower value",0.922
same,normalized growth,"S. cerevisiae deletion strains, locus YML124C, strain tub3, stronger effect = lower value",0.941
same,normalized growth,"S. cerevisiae deletion strains, locus YMR058W, strain fet3, stronger effect = lower value",0.923
same,normalized growth,"S. cerevisiae deletion strains, locus YMR078C, strain ctf18, stronger effect = lower value",0.956
same,normalized growth,"S. cerevisiae deletion strains, locus YMR125W, strain sto1, stronger effect = lower value",0.898
same,normalized growth,"S. cerevisiae deletion strains, locus YMR129W, stronger effect = lower value",0.96
same,normalized growth,"S. cerevisiae deletion strains, locus YMR205C, strain PFK2, stronger effect = lower value",0.914
same,normalized growth,"S. cerevisiae deletion strains, locus YMR223W, strain ubp8, stronger effect = lower value",0.983
same,normalized growth,"S. cerevisiae deletion strains, locus YMR231W, strain pep5, stronger effect = lower value",0.978
same,normalized growth,"S. cerevisiae deletion strains, locus YMR307W, strain GAS1, stronger effect = lower value",1.04
same,normalized growth,"S. cerevisiae deletion strains, locus YNL067W, strain RPL9B, stronger effect = lower value",0.966
same,normalized growth,"S. cerevisiae deletion strains, locus YNL071W, strain lat1, stronger effect = lower value",0.866 (active)
same,normalized growth,"S. cerevisiae deletion strains, locus YNL128W, strain TEP1, stronger effect = lower value",0.944
same,normalized growth,"S. cerevisiae deletion strains, locus YNL183C, strain NPR1, stronger effect = lower value",1
same,normalized growth,"S. cerevisiae deletion strains, locus YNL209W, strain ssb2, stronger effect = lower value",0.97
same,normalized growth,"S. cerevisiae deletion strains, locus YNL233W, strain BNI4, stronger effect = lower value",0.945
same,normalized growth,"S. cerevisiae deletion strains, locus YNL248C, strain rpa49, stronger effect = lower value",0.95
same,normalized growth,"S. cerevisiae deletion strains, locus YNL250W, strain rad50, stronger effect = lower value",0.898 (active)
same,normalized growth,"S. cerevisiae deletion strains, locus YNL271C, strain bni1, stronger effect = lower value",0.926
same,normalized growth,"S. cerevisiae deletion strains, locus YNL298W, strain CLA4, stronger effect = lower value",0.986
same,normalized growth,"S. cerevisiae deletion strains, locus YNL307C, strain MCK1, stronger effect = lower value",0.955
same,normalized growth,"S. cerevisiae deletion strains, locus YNL322C, strain KRE1 (second series), stronger effect = lower value",0.969
same,normalized growth,"S. cerevisiae deletion strains, locus YNL322C, strain KRE1, stronger effect = lower value",0.962
same,normalized growth,"S. cerevisiae deletion strains, locus YNR049C, strain mso1, stronger effect = lower value",0.962
same,normalized growth,"S. cerevisiae deletion strains, locus YNR052C, strain pop2, stronger effect = lower value",0.969
same,normalized growth,"S. cerevisiae deletion strains, locus YOL006C, strain TOP1, stronger effect = lower value",1.23
same,normalized growth,"S. cerevisiae deletion strains, locus YOL012C, strain htz1",0.65
same,normalized growth,"S. cerevisiae deletion strains, locus YOL147C, strain pex11, stronger effect = lower value",0.963
same,normalized growth,"S. cerevisiae deletion strains, locus YOR001W, strain rrp6, stronger effect = lower value",0.982
same,normalized growth,"S. cerevisiae deletion strains, locus YOR061W, strain CKA2, stronger effect = lower value",0.965
same,normalized growth,"S. cerevisiae deletion strains, locus YOR069W, strain VPS5, stronger effect = lower value",0.955
same,normalized growth,"S. cerevisiae deletion strains, locus YOR070C, strain gyp1, stronger effect = lower value",0.981
same,normalized growth,"S. cerevisiae deletion strains, locus YOR080W, strain dia2, stronger effect = lower value",0.959
same,normalized growth,"S. cerevisiae deletion strains, locus YOR083W, strain WHI5, stronger effect = lower value",0.934
same,normalized growth,"S. cerevisiae deletion strains, locus YOR106W, strain vam3, stronger effect = lower value",0.882
same,normalized growth,"S. cerevisiae deletion strains, locus YOR136W, strain idh2, stronger effect = lower value",0.963
same,normalized growth,"S. cerevisiae deletion strains, locus YOR144C, strain elg1, stronger effect = lower value",0.971
same,normalized growth,"S. cerevisiae deletion strains, locus YOR184W, strain ser1, stronger effect = lower value",1.08
same,normalized growth,"S. cerevisiae deletion strains, locus YOR231W, strain MKK1, stronger effect = lower value",1.07
same,normalized growth,"S. cerevisiae deletion strains, locus YOR265W, strain rbl2, stronger effect = lower value",0.955
same,normalized growth,"S. cerevisiae deletion strains, locus YOR270C, strain vph1, stronger effect = lower value",0.924
same,normalized growth,"S. cerevisiae deletion strains, locus YOR290C, strain snf2, stronger effect = lower value",0.902
same,normalized growth,"S. cerevisiae deletion strains, locus YOR316C, strain cot1, stronger effect = lower value",0.95
same,normalized growth,"S. cerevisiae deletion strains, locus YPL051W, strain arl3, stronger effect = lower value",0.937
same,normalized growth,"S. cerevisiae deletion strains, locus YPL055C, strain LGE1, stronger effect = lower value",1.01
same,normalized growth,"S. cerevisiae deletion strains, locus YPL078C, strain atp4, stronger effect = lower value",0.916
same,normalized growth,"S. cerevisiae deletion strains, locus YPL106C, strain sse1, stronger effect = lower value",0.847 (active)
same,normalized growth,"S. cerevisiae deletion strains, locus YPL240C, strain hsp82, stronger effect = lower value",0.963
same,normalized growth,"S. cerevisiae deletion strains, locus YPL256C, strain CLN2, stronger effect = lower value",1.03
same,normalized growth,"S. cerevisiae deletion strains, locus YPR119W, strain clb2, stronger effect = lower value",0.946
same,normalized growth,"S. cerevisiae deletion strains, locus YPR141C, strain kar3, stronger effect = lower value",0.914 (active)
same,normalized growth,"S. cerevisiae deletion strains, locus YPR163C, strain tif3, stronger effect = lower value",0.98
same,normalized growth,"S. cerevisiae deletion strains, locus YPR167C, strain met16, stronger effect = lower value",0.959
same,normalized growth,"S. cerevisiae deletion strains, strain wtn01, stronger effect = lower value",1.02
same,normalized growth,"S. cerevisiae strains, strain wild type, stronger effect = lower value",0.98
